Inhibition data for 46 molecules are collected here from PubChem BioAssay AID1850 (Southern Research Specialized Biocontainment Screening …, 2009).

What is called inhibition is the relative decrease from the control value, in per cent.

Screen size: about 310,000 compounds; about 1,000 (0.32%) were called active. The rule behind the calls is not given here. Only a sample is shown. Measured potencies and affinities stand elsewhere.

The nature of the assay: Inhibition of PhoP regulon, Salmonella typhi GFP reporter cells, confirmation, 4 h (AID 1850).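 Note: 0% = induced wells with vehicle and 100% = uninduced wells.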 The following applies: Salmonella Typhi PhoP-promoter GFP reporter, fluorescence, at 50 µM, hits give high values.
Turning to `Cc1ccc(NC(=O)CSc2nnc(CNC(=O)c3ccco3)o2)cc1Cl`, the inhibition was -4.93% (inactive).
On to `CCCCC(=O)NC(=S)Nc1cccc(NC(=O)CC)c1`, for which the inhibition was -1.01% (inactive).
As to `CCCCC(=O)NNC(=S)NC(=O)C(c1ccccc1)c1ccccc1`, the inhibition was -0.63% (inactive).
Take `CCCCCCCC(=O)NNC(=O)CCC(=O)O`: the inhibition is -4.06% (inactive).
The figure for `CCCCC(=O)NC(=S)NNC(=O)CCc1ccccc1` is -4.48% (inactive).
Regarding `CCCCCC(=O)NNC(=S)NC(=O)c1ccc([N+](=O)[O-])cc1`, the inhibition is -13% (inactive).
Take `CCCCCC(=O)NC(=S)NC1C2CC3CC(C2)CC1C3` (stereo unspecified): the inhibition is 14.6% (inactive).
`CCCCC(=O)NC(=S)NNC(=O)CC#N`: the inhibition is 15.9% (inactive).
On to `CCCCC(=O)NNC(=S)NC(=O)c1ccc(C)cc1`, for which the inhibition was 12.1% (inactive).
Turning to `O=C(CNc1cccc(S(=O)(=O)N2CCOCC2)c1)N1CCc2ccccc21`, the inhibition was -12.4% (inactive).
Take `Cc1cc(-n2c(=S)sc3c(=O)n(-c4ccc(F)cc4)c(SCC(=O)O)nc32)ccc1Cl`: the inhibition is 2.23% (inactive).
Take `CN(c1ccccc1)S(=O)(=O)c1ccc(NC(=O)c2ccc(F)cc2)cc1`: the inhibition is -3.04% (inactive).
Take `Cc1cc(OCC(=O)Nc2ccc(OCc3ccccc3)cc2)nc(C(C)C)n1`: the inhibition was -4.55% (inactive).
With `O=C(CCn1cnc(-c2ccccc2)c1-c1ccccc1)N/N=C/c1ccccc1O`, the inhibition is -2.92% (inactive).
On to `COc1cccc(-c2ccc(SCC(=O)NC3CCCC3)nn2)c1`, for which the inhibition is -7.47% (inactive).
Regarding `CCN1CCN(C(=O)CCS(=O)(=O)c2cc3c(cc2Cl)NC(=O)CO3)CC1`, the inhibition was 12.4% (inactive).
The figure for `CCn1c(C)cc(/C=C2/SC(=S)N(CC(=O)O)C2=O)c1C` is 6.61% (inactive).
Consider `O=C(Oc1cccc(NC(=O)c2ccco2)c1)c1cccc(S(=O)(=O)N2CCCCC2)c1`, for which the inhibition was 2.38% (inactive).
As to `N=c1n(CC(=O)c2cccs2)c2ccccc2n1Cc1ccccc1`, the inhibition was 11.7% (inactive).
With `CCN(CC)CCn1c(=N)n(CC(=O)c2ccc(Br)s2)c2ccccc21`, the inhibition was 14.1% (inactive).
`CCn1c(=N)n(CC(=O)c2ccc(Br)s2)c2ccccc21`: the inhibition was 11.2% (inactive).
The same measure for `Cn1c(=N)n(CC(=O)c2ccc(Br)s2)c2ccccc21`: -0.89% (inactive).
With `CCc1cc(CNC(=O)C2CCC(=O)N(CCc3ccc(OC)cc3)C2)on1` (stereo unspecified), the inhibition is -3.38% (inactive).
Consider `CCOC(=O)C1=C(c2ccccc2)Nc2ncnn2C1c1ccc(C(=O)O)cc1` (stereo unspecified), for which the inhibition was -0.92% (inactive).
Turning to `CCOC(=O)C1=C(c2ccccc2)NC(N)=NC1c1ccc(OCc2ccc(Cl)cc2)c(OC)c1` (stereo unspecified), the inhibition is 0.34% (inactive).
With `Cc1ccc(SCc2cc(=O)[nH]c(N3CCOCC3)n2)cc1`, the inhibition is 4.21% (inactive).
Regarding `C#CCOCCOCCOCCNc1nc(N2CCN(C(=O)CCCCCCCCCCNC(=O)[C@H](CCCCN)n3cc(C[C@@H](C)CC)nn3)CC2)nc(N2CCN(C(=O)CCCCCCCCCCNC(=O)[C@@H]([C@H](C)O)n3cc(C)nn3)CC2)n1`, the inhibition is 51.8% (inactive).
With `C#CCOCCOCCOCCNc1nc(N2CCN(C(=O)CCCCCCCCCCNC(=O)[C@@H](CCSC)n3cc(CCO)nn3)CC2)nc(N2CCN(C(=O)CCCCCCCCCCNC(=O)[C@H](CCCN=C(N)N)n3cc(C[C@@H](C)CC)nn3)CC2)n1`, the inhibition was -10.5% (inactive).
`C#CCOCCOCCOCCNc1nc(N2CCN(C(=O)CCCCCCCCCCNC(=O)[C@H](CCCCN)n3cc(C)nn3)CC2)nc(N2CCN(C(=O)CCCCCCCCCCNC(=O)[C@H](CCCCN)n3cc(CCCC(=O)O)nn3)CC2)n1`: the inhibition is -29.8% (inactive).
In the case of `C#CCOCCOCCOCCNc1nc(N2CCN(C(=O)CCCCCCCCCCNC(=O)Cn3cc(C[C@@H](C)O)nn3)CC2)nc(N2CCN(C(=O)CCCCCCCCCCNC(=O)[C@H](CCCN=C(N)N)n3cc(C[C@@H](C)CC)nn3)CC2)n1`, the inhibition is 25.7% (inactive).
With `C#CCOCCOCCOCCNc1nc(N2CCN(C(=O)CCCCCCCCCCNC(=O)[C@H](CCCCN)n3cc(CCO)nn3)CC2)nc(N2CCN(C(=O)CCCCCCCCCCNC(=O)[C@H](CCCCN)n3cc(CCCC(=O)O)nn3)CC2)n1`, the inhibition was -30.2% (inactive).
In the case of `C#CCOCCOCCOCCNc1nc(N2CCN(C(=O)CCCCCCCCCCNC(=O)[C@H](CCCCN)n3cc(CCCC(=O)O)nn3)CC2)nc(N2CCN(C(=O)CCCCCCCCCCNC(=O)[C@H](CCCN=C(N)N)n3cc(C[C@@H](C)CC)nn3)CC2)n1`, the inhibition was 13.7% (inactive).
In the case of `C#CCOCCOCCOCCNc1nc(N2CCN(C(=O)CCCCCCCCCCNC(=O)[C@H](CCCCN)n3cc(CCCC(=O)O)nn3)CC2)nc(N2CCN(C(=O)CCCCCCCCCCNC(=O)[C@H](CCCCN)n3cc(CCCC(=O)O)nn3)CC2)n1`, the inhibition was 0.23% (inactive).
As to `COc1ccccc1/C=N/NC(=O)c1nnn(-c2nonc2N)c1CSC1=NCCS1`, the inhibition is -3.46% (inactive).
For `COc1cc(/C=C/C(=O)Nc2ccncc2)cc(OC)c1OC`, the inhibition is 9.98% (inactive).
`Cc1nn(-c2ccccc2)c(N2CCCC2)c1/C=N/NC(=O)c1cc(-c2cccs2)nc2ccccc12`: the inhibition was -12.2% (inactive).
`CCOC(=O)C1(CCCc2ccccc2)CCN(C(=O)CCN2CCCCC2=O)CC1`: the inhibition was -9.1% (inactive).
In the case of `O=C(c1ccc(COc2ccccc2Cl)o1)N1N=C(C(F)F)CC1(O)C(F)F` (stereo unspecified), the inhibition is -0.36% (inactive).
With `Cc1ccc(C(O)P(=O)(Oc2ccccc2)Oc2ccccc2)cc1` (stereo unspecified), the inhibition was -35.5% (inactive).
As to `COc1ccc(NC(=O)CCN2C(=O)C3CC=C(Cl)CC3C2=O)cc1` (stereo unspecified), the inhibition was -3.04% (inactive).
The same measure for `C#CCOCCOCCOCCNc1nc(N2CCN(C(=O)CCCCCCCCCCNC(=O)[C@@H](CCC(=O)O)n3cc(CCCCCN)nn3)CC2)nc(N2CCN(C(=O)CCCCCCCCCCNC(=O)[C@H](CO)n3cc(CCCCCN)nn3)CC2)n1`: -6.21% (inactive); for `C#CCOCCOCCOCCNc1nc(N2CCN(C(=O)CCCCCCCCCCNC(=O)[C@H](CO)n3cc(CCCSC)nn3)CC2)nc(N2CCN(C(=O)CCCCCCCCCCNC(=O)[C@H](CCCN=C(N)N)n3cc(C[C@@H](C)CC)nn3)CC2)n1`: 25.4% (inactive).
Consider `C#CCOCCOCCOCCNc1nc(N2CCN(C(=O)CCCCCCCCCCNC(=O)Cn3cc(C[C@@H](C)O)nn3)CC2)nc(N2CCN(C(=O)CCCCCCCCCCNC(=O)[C@H](CCCCN)n3cc(C[C@@H](C)CC)nn3)CC2)n1`, for which the inhibition was 14.8% (inactive).
In the case of `C#CCOCCOCCOCCNc1nc(N2CCN(C(=O)CCCCCCCCCCNC(=O)[C@H](CO)n3cc(CCCSC)nn3)CC2)nc(N2CCN(C(=O)CCCCCCCCCCNC(=O)[C@H](CCCCN)n3cc(C[C@@H](C)CC)nn3)CC2)n1`, the inhibition was -5.02% (inactive).
Regarding `C#CCOCCOCCOCCNc1nc(N2CCN(C(=O)CCCCCCCCCCNC(=O)[C@@H](CCC(=O)O)n3cc(CCCCCN)nn3)CC2)nc(N2CCN(C(=O)CCCCCCCCCCNC(=O)[C@H](CCCCN)n3cc(C[C@@H](C)CC)nn3)CC2)n1`, the inhibition is -7.23% (inactive).
Regarding `C#CCOCCOCCOCCNc1nc(N2CCN(C(=O)CCCCCCCCCCNC(=O)[C@@H](CCC(=O)O)n3cc(CCCCCN)nn3)CC2)nc(N2CCN(C(=O)CCCCCCCCCCNC(=O)[C@H](CO)n3cc(CCCSC)nn3)CC2)n1`, the inhibition was -11.4% (inactive).
